A selection: hits, their analogues and other compounds. The true share with any hit is near 2.5%.
D2 PAM-1 – positive allosteric modulators of human D2 dopamine receptor | P14416 | HEK293 T-REx D2, calcium flux, EC20 dopamine potentiation | potentiation, % at 10 µM | actives 0.34% (n = 340,000) | AID 485347;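 active = potentiation over 3 SD above the plate norm, cut at about 30% in these data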; note: 0% is about no effect
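Potentiation of an EC20 dopamine calcium response measured kinetically over 180 s, after a preceding 180 s compound-only read flagging agonists. Cells: inducible Hek293 Trex D2 line, 4000/well, cultured overnight at 30 C before dye loading.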
Apoferritin bind – candidate novel general anesthetic via apoferritin binding | actives 0.074% (n = 350,000) | Potency, µM (titrated, usually from 77.5 µM), for inactives: top-dose activity change, negative = displacement, most hits filed as inhibitors | AID 485281 | apoferritin/1-aminoanthracene competitive binding, fluorescence; active = well fitted inhibition curve with a large enough effect; inconclusive = small, poorly fitted or top-dose-only effect; inactive = no such curve, though single readings can be large or run the other way; note: potency is the fitted concentration of half-maximal effect; % is set by controls: 0 for no effect and ±100 for the full control effect; nearly all actives have a fitted effect of over 20% in size
Target sequence (P02791 2-175 limits assumed): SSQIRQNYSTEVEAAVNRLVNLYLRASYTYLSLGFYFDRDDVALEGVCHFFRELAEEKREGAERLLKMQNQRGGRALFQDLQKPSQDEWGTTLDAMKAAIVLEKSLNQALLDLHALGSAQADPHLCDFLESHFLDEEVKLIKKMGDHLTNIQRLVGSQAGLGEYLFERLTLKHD
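Horse-spleen apoferritin (10 uM) in 50% saturated 1-aminoanthracene in PBS was incubated 10 min at room temperature with compound. Fluorescence (ex 380, em 535 nm) was normalized to free and bound 1-AMA, with concentration-response fitted by a four-parameter Hill equation.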
D2 ag-1 – activates the human D2 dopamine receptor; actives 0.084% (n = 360,000); P14416; DiscoveRx PathHunter D2 beta-arrestin, luminescence, 90 min; 100% = 57 uM dopamine signal; AID 624465; activation, % (test concentration not listed); in the data active = activation above about 40%; inconclusive = between about 15% and that limit
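DiscoveRx PathHunter D2 beta-arrestin cells (2,100/well) attached overnight, then compound-stimulated 90 min at 37 C in HBSS/10 mM HEPES/0.1% Tween-20 buffer; beta-galactosidase complementation read by luminescence after 1 h at ambient temperature. Dopamine 57 uM final (EC100) as control.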
D2 ag-2 – agonists of human D2 dopamine receptor; P14416; HEK293 T-REx D2 cells, calcium flux agonist mode; activation, % at 2 µM; actives 0.53% (n = 340,000); AID 485358;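 active = activation over 3 SD above normal in the single-dose calcium agonist read, cut at about 30% in these data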; note: 0% is about no effect
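Agonism is scored from calcium flux in a force-coupled, inducible HEK293 cell line expressing D2, read kinetically for 180 s after compound addition against dopamine controls.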
D2 antagonist – antagonizes the human D2 dopamine receptor. P14416. HEK293 TREx D2 cells, calcium flux, dopamine EC80. inhibition, % at 10 µM. actives 2% (n = 340,000). AID 485344; in the data active = inhibition above about 30%; inactive = below that, where a call was filed; note: 0% is about no effect
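HEK293 T-REx D2 cells, tet-induced, calcium dye no-wash. Cpd pintool add, 180 s kinetic, then EC80 DA, 180 s kinetic. Ca flux read.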
D2 PAM-2 – positive allosteric modulators of human D2 dopamine receptor; actives 0.23% (n = 360,000); P14416; DiscoveRx D2 beta-arrestin cells, luminescence, 90 min; 100% = 57 uM dopamine signal; potentiation, % (no concentration beside the values); AID 624464; in the data active = potentiation above about 50%; inconclusive = mostly about 30% to 49%
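D2 cells co-treated with compound plus 50 nM dopamine (EC20) for 90 min at 37 deg C to detect potentiation. Beta-arrestin recruitment was read as enzyme-fragment luminescence after 1 h at ambient temperature. Full response was set by 57 uM dopamine.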
* hit, by the source's call; ? = inconclusive; / = no result given.

SMILES	D2 PAM-1	Apoferritin bind	D2 ag-1	D2 ag-2	D2 antagonist	D2 PAM-2
CCCS(=O)(=O)N1CCC(C(=O)NCCN2CCC(Cc3ccccc3)CC2)CC1	-21	-8%	1	38*	34*	-5
Cn1cc(CN2CCC(O)CC2)c(-c2ccc(Oc3ccccc3)cc2)n1	-14	-7%	-7	1	10	-12
CN1CCCN(Cc2ccc(Cl)cc2Cl)CC1	-20	?	-2	0	35*	-30
COc1ccc(NC(=O)C2CCCO2)cc1Cl (stereo unspecified)	-14	?	-2	0	31*	-4
CSc1ccc(CN2CCN(CC=C(C)C)C(CCO)C2)cc1 (stereo unspecified)	-22	-4%	-4	0	33*	-12
CCN1CCc2c(sc(NC(=O)c3ccc(S(=O)(=O)N(CC)c4ccccc4)cc3)c2C(N)=O)C1	-6	-4%	1	52*	9	-9
CC(CCc1ccccc1)NC(=O)c1ccc(C(=O)NC(C)CCc2ccccc2)cc1 (stereo unspecified)	13	-9%	0	0	-3	-14
CC(C)Sc1nc(O)c(Cc2ccccc2)c(=O)[nH]1	-10	-5%	2	0	13	-10
COc1cc(CN2CCN(c3cccc(C)c3C)CC2)cc(OC)c1O	-24	-7%	1	-1	42*	4
CCOc1ccccc1NC(=O)C(=O)CC(=O)c1cccc(OC)c1	0	-7%	3	-1	-2	-4
O=C(NNC1=Nc2ccccc2SC1)c1cccc([N+](=O)[O-])c1	-25	-16%	-3	0	71*	-14
COc1ccc(CN2CCC(C(=O)N(C)CCc3ccc(OC)c(OC)c3)CC2)c(OC)c1	31*	-8%	2	0	-11	-19
CCCNC(=O)Cn1c(=O)/c(=C\c2ccc(-c3ccc([N+](=O)[O-])cc3)o2)s/c1=C\C(=O)C(C)(C)C	-14	-2%	-2	93*	54*	7
Cc1cc(C)c(-c2cc(C(F)(F)F)no2)c(=O)[nH]1	-10	-3%	3	2	32*	1
C[C@H](N=C1NS(=O)(=O)c2ccccc21)C(=O)OCc1cc([N+](=O)[O-])cc2c1OCOC2	-24	-12%	0	2	45*	-13
COc1ccc(OC)c(C(c2c(C)[nH][nH]c2=O)c2c(C)[nH][nH]c2=O)c1	-8	3%	0	1	-2	-4
CCN1C(=O)C(=O)N(CC(=O)N(C)CC(=O)Nc2ccccc2Cl)C1=O	0	/	-1	0	5	3
CC(C)N(C(=O)CSc1nnc(CNc2ccc(F)cc2)o1)C(C)C	77*	-3%	2	1	-14	8
CCN1CCN(CC(O)COCc2ccccc2)CC1 (stereo unspecified)	2	-6%	-2	1	-5	-7
CCN1CCc2c(sc(NC(=O)Nc3ccc(Cl)c(Cl)c3)c2C(N)=O)C1	-13	-6%	7	109*	72*	-16
[O-][N+]1=c2ccc(Nc3ccccc3)cc2=NC12CCCCC2	-14	?	-4	-1	32*	-21
Cc1ccc2c(=O)cc(C(=O)Nc3ccc(S(=O)(=O)N4CCCCC4)cc3)oc2c1C	2	?	/	/	/	/
CC(=O)Nc1sc(N/N=C\c2ccccc2)nc1-c1cccs1	/	3%	0	/	/	14
COc1ccc(C(O)(CCC(C)C)C(CN2CCOCC2)c2ccc(Cl)cc2)cc1 (stereo unspecified)	41*	-5%	-1	0	0	0
CC(CCc1ccccc1)NC(=O)CN1CCN(Cc2ccccc2)C1=O (stereo unspecified)	-7	3%	-2	1	-7	-4
Cc1nn(CC(=O)NCCCN2CCN(C)CC2)c(=O)c2cc(-c3ccccc3)nn12	30*	-8%	2	0	4	-16
S=c1[nH]nc(-c2ccc(Cl)cc2)n1/N=C/c1ccco1	26	-6%	-3	-1	-7	-13

High-throughput results: PubChem, National Center for Advancing Translational Sciences (NCATS)
